Active and inactive are the calls of the source. Unless noted, calls follow the shape of the dose curve; as a rule, active = well fitted curve in the direction sought with a large enough effect in the repeat runs; inconclusive = weak or mixed curves; inactive = no such curve, though single readings can be large; an effect the other way counts as inactive or inconclusive.
Tests used:
[1] = qHTS assay to identify small molecule antagonists of the glucocorticoid receptor (GR) signaling pathway - cell viability counter screen (AID 720693); also: nearly all actives have a fitted effect of over 55% in size; also: potency is read from the fitted curve at half-maximal effect
[2] = qHTS assay for identifying genotoxic compounds that show differential cytotoxicity against isogenic chicken DT40 cell lines with known DNA damage response pathways - wild type cell line (AID 743012); also: nearly all actives have a fitted effect of over 60% in size; also: potency is read from the fitted curve at half-maximal effect
Method in brief: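 CellTiter-Glo luminescence readout of viability in wild type DT40 cells after 40 h compound exposure at 37 C/5% CO2; 300 cells/well; reagent incubated 30 min at room temperature before reading.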

[3] = qHTS assay for identifying genotoxic compounds that show differential cytotoxicity against isogenic chicken DT40 cell lines with known DNA damage response pathways - Rev3 mutant cell line (AID 743014); also: nearly all actives have a fitted effect of over 55% in size; also: potency is read from the fitted curve at half-maximal effect
[4] = qHTS assay for identifying genotoxic compounds that show differential cytotoxicity against isogenic chicken DT40 cell lines with known DNA damage response pathways - Rad54/Ku70 mutant cell line (AID 743015); also: nearly all actives have a fitted effect of over 60% in size; also: potency is read from the fitted curve at half-maximal effect
[5] = qHTS assay to identify small molecule antagonists of the androgen receptor (AR) signaling pathway - cell viability counter screen (AID 743033; also: nearly all actives have a fitted effect of over 45% in size; also: potency is read from the fitted curve at half-maximal effect)
[6] = qHTS assay to identify small molecule antagonists of the androgen receptor (AR) signaling pathway using the MDA cell line - cell viability counter screen (AID 743041; also: nearly all actives have a fitted effect of over 45% in size; also: potency is read from the fitted curve at half-maximal effect)
Method in brief: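 Cytotoxicity counter screen: MDA-kb2 AR-luc cells, compound + R1881, 16 h, 37C, 0% CO2; CellTiter-Fluor added at 15.5 h, fluorescence read after 30 min.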

[7] = qHTS assay to identify small molecule antagonists of the thyroid receptor (TR) signaling pathway - cell viability counter screen (AID 743064); also: nearly all actives have a fitted effect of over 50% in size; also: potency is read from the fitted curve at half-maximal effect
Method in brief: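 In-well cytotoxicity read by CellTiter-Fluor (30 min, 37 C) following 23.5 h exposure of GH3 cells bearing a TRE-luciferase sensor. Compounds were added alongside 1 nM (final) T3 to drive TR transactivation.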

[8] = qHTS assay to identify small molecule antagonists of the thyroid receptor (TR) signaling pathway (AID 743065); also: nearly all actives have a fitted effect of over 55% in size; also: potency is read from the fitted curve at half-maximal effect
Method in brief: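 GH3.TRE-Luc rat pituitary cells (two TREs driving luciferase) were dosed with compound, then stimulated with 1 nM T3 (final) for 23.5 h at 37 C. ONE-Glo luminescence was the read-out, with CellTiter-Fluor fluorescence as the cytotoxicity counter-screen.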

[9] = tested on: thyroid hormone receptor (rat, GH3 cells); experiment: qHTS assay to identify small molecule agonists of the thyroid receptor (TR) signaling pathway (AID 743066; calls by dose curve)
[10] = biological target: Estrogen receptor (Homo sapiens) (UniProt P03372); experiment: qHTS assay to identify small molecule antagonists of the estrogen receptor alpha (ER-alpha) signaling pathway (AID 743069; active = well fitted curve in the direction sought with a large enough effect in the signal ratio in the repeat runs, not every such curve was filed as active; inconclusive = weak or mixed curves, or effect the other way; inactive = no such curve, though single readings can be large or run the other way; the % refers to the signal ratio; also: potency is read from the fitted curve at half-maximal effect)
Method in brief: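 Beta-lactamase FRET fluorescence is read after 2 hr at room temperature with LiveBLAzer B/G substrate. Before that, ER-alpha-bla HEK293 cells sit 4 hr after plating, then receive compound plus 17beta-estradiol and incubate 18 hr at 37C.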

[11] = qHTS assay to identify small molecule antagonists of the estrogen receptor alpha (ER-alpha) signaling pathway - cell viability counter screen (AID 743074; calls by dose curve;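 also: HEK293 cells carrying ER-alpha-UAS-bla reporter stimulated with 17beta-estradiol; nearly all actives have a fitted effect of over 45% in size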; also: potency is read from the fitted curve at half-maximal effect)
[12] = biological target: Estrogen receptor (Homo sapiens) (UniProt P03372); experiment: qHTS assay to identify small molecule agonists of the estrogen receptor alpha (ER-alpha) signaling pathway (AID 743075; calls by dose curve;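 also: HEK293 GripTite cells with ER-alpha and UAS-driven beta-lactamase reporter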)
[13] = biological target: Estrogen receptor (Homo sapiens) (UniProt P03372); experiment: qHTS assay to identify small molecule agonists of the estrogen receptor alpha (ER-alpha) signaling pathway using the BG1 cell line (AID 743079); details: BG1Luc4E2 cells, ERE-luciferase agonist, 22 h; activation: at 70.3 µM (top of the series); also: nearly all actives have a fitted effect of over 20% in size
[14] = qHTS assay to identify small molecule antagonists of the estrogen receptor alpha (ER-alpha) signaling pathway using the BG1 cell line (AID 743080; calls by dose curve;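 also: BG1 cells stimulated with 17beta-estradiol alongside compound; nearly all actives have a fitted effect of over 25% in size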); details: BG1Luc4E2 ERE-luciferase antagonist mode, luminescence; activity change, negative = inhibition: at 70.3 µM (top of the series)
Method in brief: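 Quantitative HTS on the Tox21 10K library: BG1 cells with endogenous ER-alpha and ERE-luciferase reporter, 17beta-estradiol stimulation, 21.5 h compound exposure, luminescence endpoint with parallel fluorescence cytotoxicity counter-read.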

[15] = qHTS assay to identify small molecule antagonists of the estrogen receptor alpha (ER-alpha) signaling pathway using the BG1 cell line - cell viability counter screen (AID 743081);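 also: compound given together with 17beta-estradiol as the ER stimulus; nearly all actives have a fitted effect of over 45% in size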; also: potency is read from the fitted curve at half-maximal effect
Aromatase (Homo sapiens) = Aromatase (Homo sapiens) (UniProt P11511); experiment: qHTS assay to identify aromatase inhibitors (AID 743083); also: nearly all actives have a fitted effect of over 55% in size; also: potency is read from the fitted curve at half-maximal effect
[16] = biological target: Androgen receptor (Homo sapiens) (UniProt P10275); experiment: qHTS assay to identify small molecule antagonists of the androgen receptor (AR) signaling pathway (AID 743035; active = well fitted inhibition curve with a large enough effect in the signal ratio in the repeat runs, not every such curve was filed as active; inconclusive = weak or mixed curves, or effect the other way; inactive = no such curve, though single readings can be large or run the other way; the % refers to the signal ratio)
Method in brief: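 AR-bla HEK293 reporter cells; 4 h settle at 37C/5% CO2; compound + R1881 agonist, 16 h at 37C; LiveBLAzer B/G FRET substrate 2 h RT; fluorescence intensity read. qHTS format.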

[17] = biological target: Androgen receptor (Homo sapiens) (UniProt P10275); experiment: qHTS assay to identify small molecule agonists of the androgen receptor (AR) signaling pathway (AID 743036; active = well fitted activation curve with a large enough effect in the signal ratio in the repeat runs, with a control signal flat, not every such curve was filed as active; inconclusive = weak or mixed curves, or effect the other way; inactive = no such curve, though single readings can be large or run the other way; the % refers to the signal ratio)
Method in brief: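 Activation was read as beta-lactamase FRET signal from LiveBLAzer B/G substrate, added for 2 h at room temperature. Before that, GeneBLAzer AR-UAS-bla GripTite (HEK293) cells had 16 h compound exposure at 37C.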

[18] = biological target: Androgen receptor (Homo sapiens) (UniProt P10275); experiment: qHTS assay to identify small molecule agonists of the androgen receptor (AR) signaling pathway using the MDA cell line (AID 743040; also: nearly all actives have a fitted effect of over 20% in size)
Method in brief: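 Luciferase read-out, ONE-Glo, 30 min RT. Cells: MDA-kb2 AR-luc, MMTV promoter with AR and GR response elements. Compound exposure 16 h, 37C, 0% CO2, after 5 h pre-incubation. qHTS agonist mode.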

[19] = biological target: Androgen receptor (Homo sapiens) (UniProt P10275); experiment: qHTS assay to identify small molecule antagonists of the androgen receptor (AR) signaling pathway using the MDA cell line (AID 743042; also: nearly all actives have a fitted effect of over 55% in size; also: potency is read from the fitted curve at half-maximal effect)
Method in brief: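 MDA-kb2 breast carcinoma cells carrying MMTV-luciferase (AR/GR responsive) were co-treated with compounds and the agonist R1881 for 16 h at 37C. Inhibition read as ONE-Glo luminescence; CellTiter-Fluor fluorescence measured in parallel for cytotoxicity.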

Measured: Potency

Androgen receptor (Homo sapiens), sequence (P10275 whole entry, looked up): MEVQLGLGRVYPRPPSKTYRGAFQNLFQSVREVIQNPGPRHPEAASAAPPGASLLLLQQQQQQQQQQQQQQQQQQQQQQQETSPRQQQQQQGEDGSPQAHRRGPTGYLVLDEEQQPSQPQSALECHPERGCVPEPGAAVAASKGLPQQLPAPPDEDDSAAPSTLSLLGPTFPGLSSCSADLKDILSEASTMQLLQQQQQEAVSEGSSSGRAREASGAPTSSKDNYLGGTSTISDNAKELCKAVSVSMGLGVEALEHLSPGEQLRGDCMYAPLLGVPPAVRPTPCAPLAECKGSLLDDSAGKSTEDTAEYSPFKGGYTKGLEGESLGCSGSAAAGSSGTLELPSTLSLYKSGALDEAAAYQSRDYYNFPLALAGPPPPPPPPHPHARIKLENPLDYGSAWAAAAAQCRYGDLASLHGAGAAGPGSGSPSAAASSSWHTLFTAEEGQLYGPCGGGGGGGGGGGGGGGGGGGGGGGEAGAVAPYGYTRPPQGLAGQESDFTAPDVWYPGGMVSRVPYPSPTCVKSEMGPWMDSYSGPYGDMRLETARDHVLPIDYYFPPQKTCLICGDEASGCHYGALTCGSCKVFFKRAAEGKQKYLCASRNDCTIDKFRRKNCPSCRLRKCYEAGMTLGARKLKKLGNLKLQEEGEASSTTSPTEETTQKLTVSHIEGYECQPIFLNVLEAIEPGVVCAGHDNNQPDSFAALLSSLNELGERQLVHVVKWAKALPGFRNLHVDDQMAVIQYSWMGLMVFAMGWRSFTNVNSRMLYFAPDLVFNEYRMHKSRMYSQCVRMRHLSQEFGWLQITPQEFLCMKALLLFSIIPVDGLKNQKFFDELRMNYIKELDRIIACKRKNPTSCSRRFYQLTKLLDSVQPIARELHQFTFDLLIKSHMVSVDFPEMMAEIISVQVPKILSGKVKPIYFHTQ
Estrogen receptor (Homo sapiens), sequence (P03372 whole entry, looked up): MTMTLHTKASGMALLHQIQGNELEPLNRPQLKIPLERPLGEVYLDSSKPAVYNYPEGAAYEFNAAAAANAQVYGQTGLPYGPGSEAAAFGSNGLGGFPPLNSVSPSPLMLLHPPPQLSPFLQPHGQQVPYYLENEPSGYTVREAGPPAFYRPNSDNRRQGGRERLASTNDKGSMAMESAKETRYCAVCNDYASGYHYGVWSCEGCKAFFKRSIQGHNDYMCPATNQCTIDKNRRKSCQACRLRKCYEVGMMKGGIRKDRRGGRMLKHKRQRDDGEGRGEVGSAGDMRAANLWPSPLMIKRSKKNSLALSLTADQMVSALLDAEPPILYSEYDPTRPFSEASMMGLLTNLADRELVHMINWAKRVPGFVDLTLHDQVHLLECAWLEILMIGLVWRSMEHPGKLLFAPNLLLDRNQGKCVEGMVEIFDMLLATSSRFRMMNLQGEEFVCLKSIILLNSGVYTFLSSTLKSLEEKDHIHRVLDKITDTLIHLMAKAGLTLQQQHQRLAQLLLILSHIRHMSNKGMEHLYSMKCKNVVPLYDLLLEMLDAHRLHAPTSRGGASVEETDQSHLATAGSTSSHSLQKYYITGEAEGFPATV
Aromatase (Homo sapiens), sequence (P11511 whole entry, looked up): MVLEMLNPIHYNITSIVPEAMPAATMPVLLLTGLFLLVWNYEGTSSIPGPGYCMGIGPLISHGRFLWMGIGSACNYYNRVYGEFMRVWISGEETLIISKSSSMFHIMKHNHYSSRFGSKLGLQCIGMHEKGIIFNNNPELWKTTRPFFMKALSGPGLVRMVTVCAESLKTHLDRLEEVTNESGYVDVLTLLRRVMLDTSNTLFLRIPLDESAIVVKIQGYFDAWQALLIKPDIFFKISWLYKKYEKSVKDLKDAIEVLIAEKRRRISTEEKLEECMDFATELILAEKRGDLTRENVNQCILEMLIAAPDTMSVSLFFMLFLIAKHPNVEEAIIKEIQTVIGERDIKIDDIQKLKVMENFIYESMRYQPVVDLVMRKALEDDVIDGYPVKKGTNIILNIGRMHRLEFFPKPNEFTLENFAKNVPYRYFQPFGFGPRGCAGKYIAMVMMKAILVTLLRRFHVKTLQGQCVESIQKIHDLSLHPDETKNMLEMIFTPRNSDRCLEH

COC(=O)CC#N
not listed: [16] | [17] | [18] | [19]
inactive: all other assays above

Cc1cn[nH]c1
not listed: [7] | [8]
inactive: all other assays above

Oc1c(Br)cc(Br)c2cccnc12
active: [2] 11.9 µM | [3] 11.9 µM | [4] 13.3 µM | [7] 26.6 µM | [8] 16.8 µM
inactive: [1] | [5] | [6] | [12] | Aromatase (Homo sapiens)

O=S(=O)(O)CCCN1CCOCC1
not listed: [16] | [17] | [18] | [19]
inactive: all other assays above

COCC(=O)O[C@]1(CCN(C)CCCc2nc3ccccc3[nH]2)CCc2cc(F)ccc2[C@@H]1C(C)C
active: [1] 10.7 µM | [2] 2.37 µM | [3] 4.22 µM | [4] 4.73 µM | [5] 10.7 µM | [6] 9.44 µM | [19] 7.5 µM | [8] 1.88 µM | [11] 9.52 µM | [15] 26.6 µM | Aromatase (Homo sapiens) 13.3 µM
inactive: [18]

Cc1ccc(N)cc1O
active: [2] 30.6 µM | [3] 56.1 µM | [4] 52 µM
not listed: [6] | [7] | [11] | Aromatase (Homo sapiens) | [16] | [17] | [19]
inactive: all other assays above

O=C(O)CCn1c2c(c3ccccc31)C[C@H](NS(=O)(=O)c1ccc(F)cc1)CC2
inactive: [1] | [2] | [3] | [4] | [5] | [6] | [7] | [8] | [9] | [11] | Aromatase (Homo sapiens)

NC(=O)c1ccccc1N
not listed: [7] | [8] | [16] | [17]
inactive: all other assays above

CNC(=O)c1cc(Oc2ccc(NC(=O)Nc3ccc(Cl)c(C(F)(F)F)c3)cc2)ccn1
active: [1] 19 µM | [2] 4.73 µM | [3] 5.31 µM | [4] 5.31 µM | [5] 16.9 µM | [6] 16.8 µM | [7] 9.44 µM | [8] 5.96 µM | [10] 6.01 µM [inconclusive] | [11] 21.3 µM | Aromatase (Homo sapiens) 11.9 µM
inactive: [12]

C/C=C/C=N/NC(=O)c1ccncc1
not listed: [10] | [12] | [13] | [14] | [16] | [17] | [18] | [19]
inactive: all other assays above

O=C(O)c1cccc(Cl)n1
active: [2] 19.3 µM | [3] 61.1 µM | [4] 61.1 µM
not listed: [7] | [8] | [17]
inactive: all other assays above

Cc1cccc(C)c1NC(=O)CN1CCN(CCCC(c2ccc(F)cc2)c2ccc(F)cc2)CC1
inactive: [1] | [5] | [6] | [11] | [15] | Aromatase (Homo sapiens)
active: [2] 4.03 µM | [3] 5.69 µM | [4] 7.17 µM

CC(=O)Nc1ccc(O)cc1
inactive: [1] | [2] | [3] | [4] | [5] | [6] | [8] | [9] | [11] | [15] | Aromatase (Homo sapiens)

C(=C/c1ccccc1)/c1ccccc1
not listed: [7] | [16] | [17] | [18] | [19]
inactive: all other assays above

— PubChem BioAssay (Tox21)
